The panel holds about 83,000 compounds, 20% with a hit somewhere; the sample as a whole holds those more often.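 Results are percent growth after 48 hours of single-concentration exposure. 100 means growth as in untreated cells, lower positive values show inhibition; negative values down to -100 show cell death.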 Values without a mark were called inactive. The source made the active and inactive calls. Rule for the calls: active = growth percent below 10; inactive = the rest.
Legend:
Assay in all cases: NCI-60 one-dose screen, 48 h (100 = growth as untreated, 0 = no growth, -100 = all killed)
Conditions in all cases: 10 µM unless noted
NCI-H23 lung = tested on: NCI-H23 lung
NCI-H226 lung = tested on: NCI-H226 lung
NCI-H322M lung = tested on: NCI-H322M lung
HOP-62 NSCLC = tested on: HOP-62 NSCLC
NCI-H460 lung = tested on: NCI-H460 lung
HOP-92 NSCLC = tested on: HOP-92 NSCLC
NCI-H522 lung = tested on: NCI-H522 lung
786-0 renal = tested on: 786-0 renal
COLO 205 colon = tested on: COLO 205 colon
DU-145 prostate = tested on: DU-145 prostate
K-562 leukemia = tested on: K-562 leukemia
MALME-3M melanoma = tested on: MALME-3M melanoma
MDA-MB-231 breast = tested on: MDA-MB-231 breast
RXF 393 renal = tested on: RXF 393 renal
SF-268 CNS = tested on: SF-268 CNS
SF-295 CNS = tested on: SF-295 CNS
SF-539 CNS = tested on: SF-539 CNS
UACC-257 melanoma = tested on: UACC-257 melanoma
M14 melanoma = tested on: M14 melanoma
A549/ATCC NSCLC = tested on: A549/ATCC NSCLC

| Compound | growth (NCI-H23 lung) | growth (NCI-H226 lung) [%] | growth (NCI-H322M lung) [%] | growth (HOP-62 NSCLC) | growth (NCI-H460 lung) | growth (HOP-92 NSCLC) | growth (NCI-H522 lung) | growth (786-0 renal) | growth (COLO 205 colon) | growth (DU-145 prostate) [%] | growth (K-562 leukemia) | growth (MALME-3M melanoma) | growth (MDA-MB-231 breast) | growth (RXF 393 renal) | growth (SF-268 CNS) [%] | growth (SF-295 CNS) | growth (SF-539 CNS) | growth (UACC-257 melanoma) | growth (M14 melanoma) | growth (A549/ATCC NSCLC) |
| --- | --- | --- | --- | --- | --- | --- | --- | --- | --- | --- | --- | --- | --- | --- | --- | --- | --- | --- | --- | --- |
| NNC(=S)N/N=C/c1ccccn1 | 30.9% | 34.3 | 46.2 | 13% | 9.74% (active) | 21% | -14.3% (active) | 24.4% | 15% | 34.5 | 19.4% | 54.3% | 47.2% | 25.2% | 42.9 | 33.5% | 11.2% | 45.7% | 23.7% | – |
| COC(=O)/C=C1/SC(=Nc2cccc(Cl)c2)N(CCc2c[nH]c3ccc(O)cc23)C1=O | 51.1% | 81.3 | 98.6 | 15.4% | 37% | 40.7% | 11% | 19.1% | – | 14.4 | 5.71% (active) | 42.6% | 29.1% | 10.7% | 25.3 | 64.2% | 0.787% (active) | 31.9% | 13% | 78.9% |
| O=C(Cn1cc(CN2C(=O)c3ccccc3S2(=O)=O)nn1)Nc1cccc(Cl)c1 | 97.1% | 117 | 99 | 125% | 111% | 105% | 93.9% | 115% | – | 109 | 103% | 99.6% | 115% | 106% | 99.4 | 115% | 110% | 113% | 100% | 111% |
| CC1=NN(c2ccc(Cl)cc2)CC1(C)N=O (centres undefined) | 88.4% | 76.9 | 99.9 | 95.8% | 95.9% | 83.3% | 44.5% | 73.1% | – | 83.9 | 40.1% | 68.5% | 78.3% | 32.7% | 94.9 | 101% | 91% | 90% | 64.9% | 99.9% |
| CCOC(=O)c1c(C)nc2ccccc2c1/C=C/c1ccc(OC)cc1 | 46.3% | 61.8 | 95.8 | 71.8% | 78.1% | 44.5% | 53.5% | 77.8% | – | 93.1 | 42% | 87% | 74.6% | 91.3% | 78 | 58.8% | 85.3% | 74% | 70.5% | 57.6% |
| CC(C)C[C@@H](C(=O)N[C@H](C(=O)OC1CCCC1)c1ccccc1)[C@H](O)C(=O)NO | 55.6% | 70.1 | 69.2 | 26.9% | 92.4% | 65.7% | 41.1% | 67.8% | – | 68.3 | 22.7% | 38.3% | 9.77% (active) | 7.55% (active) | 88.9 | 60.8% | 52.2% | 36% | 54.5% | 56% |
| CCOC(=O)C1=C(C)N=C2SC=C(c3ccccc3)N2[C@H]1c1cn[nH]c1-c1ccc(Cl)cc1 | 51.2% | 66.4 | 78.7 | 63% | 43.3% | -1.56% (active) | -56.8% (active) | 49.6% | 57.1% | 64.6 | 40.5% | -27.9% (active) | 41.9% | 61.2% | 44.8 | 41% | 44.4% | 52.6% | 47.7% | – |
| CC/C=C\C/C=C/C=C1/C(=O)C=C[C@@H]1C/C=C\CCCC(=O)OC | 24.9% | 55.7 | 95.8 | 36.1% | 76.2% | 42.4% | -32.3% (active) | -15% (active) | – | 40.1 | 2.34% (active) | 35% | 4.18% (active) | 32.9% | 21.9 | 81.8% | 26.8% | 66.5% | 32.1% | 80.8% |
| C/C(=C(\c1ccc(OCCN2CCCCCC2)cc1)c1ccc(OC(=O)Cc2ccccc2)cc1)c1ccc(Cl)cc1 | 48.5% | 91.2 | 73.5 | 7.91% (active) | -60.1% (active) | 49.5% | 38.8% | -42% (active) | -79.7% (active) | 62.3 | -35.1% (active) | 22.6% | 35.1% | 21.1% | 49 | 3.77% (active) | 46.9% | 5.81% (active) | -53.1% (active) | – |
| CCSC1=CC(=O)c2ccccc2C1=O | 85.9% | 88.4 | 94.6 | 76.8% | 112% | -2.5% (active) | -20.9% (active) | 111% | 96.9% | 95.1 | 2.73% (active) | 14% | 3.95% (active) | 42.8% | 76.5 | 97.2% | 106% | 83.1% | 84.1% | – |
| S=c1[nH]c2cc(Cl)ccc2o1 | 104% | 104 | 107 | 102% | 100% | 82.6% | 102% | 92.7% | – | 102 | 90.7% | 102% | 89% | 104% | 105 | 99.2% | 106% | 113% | 94.3% | 118% |
| Cc1ncc(C(=O)Nc2ccc(CN3CCN(C)CC3)c(C(F)(F)F)c2)cc1C#Cc1cnc(N)c2cnccc12 | 9.05% (active) | 12.1 | 14.8 | -21.8% (active) | -53.9% (active) | 34.2% | -0.528% (active) | 14% | -27% (active) | 13.5 | 25.1% | -26.1% (active) | -63.4% (active) | -34.3% (active) | 14.6 | 23.6% | -76.2% (active) | -16.8% (active) | -78.5% (active) | – |
| CC1O[C@@H]2C[C@@](O)([C@H]1O)n1c3ccccc3c3c4c(c5c6ccccc6n2c5c31)C(=O)NC4=O (some centres undefined) | 33.7% | 37.2 | 62.8 | 13.4% | 11.3% | 121% | 30.7% | 48.8% | – | 57.8 | 30% | 50.3% | 57.8% | 49.2% | 49.8 | 19.2% | 33.2% | 47.9% | 25.7% | 32.3% |
| Cc1c2cc[nH]c(=O)c2c(C)c2c1[nH]c1ccc(OC(=O)c3ccccc3)cc12 | 24.4% | 38.5 | 40.8 | 18.7% | 1.23% (active) | 40.9% | 26.9% | 44.9% | – | 34 | 36.2% | 20% | 34% | 37.4% | 40 | 31.6% | 17.1% | 11.2% | 33.7% | 6.49% (active) |
| Clc1nccc2c(-c3csc(-c4c[nH]c5ccccc45)n3)c[nH]c12 | 68.8% | 39.5 | 80.8 | 101% | 11.9% | 24.3% | 18.5% | 27.7% | – | 31.6 | 10.3% | 79.8% | 24.8% | 12.4% | 73.4 | 26.7% | 41.9% | -29.2% (active) | -26.6% (active) | 29.1% |
| O=C1/C(=C/c2ccc(C(F)(F)F)cc2)COc2ccc(O)cc21 | 98% | 107 | 95.2 | 96.2% | 98.4% | 82.4% | -13.6% (active) | 80% | 90.7% | 99.1 | 5.54% (active) | 88.7% | 79.4% | 102% | 85.3 | 99.1% | 86.7% | 98.1% | 85.6% | – |
